Drawing on PubChem BioAssay (NCI), this text covers growth inhibition for 20 compounds.

SMILES strings stand for the structures. About 79,000 compounds went through this panel and 15% of them were active in at least one assay; those are over-represented in the sample as a whole. A number with no mark means an inactive call. Active and inactive are the calls of the source. No stated cut-off is given here; in the data, active means growth inhibition above about 70%; inactive means the rest.

Assay [1] in a line: NCI Yeast Anticancer Drug Screen. Data for the rad50 strain (AID 155).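 Further: 0% = growth of vehicle-only cultures of the same strain.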 Conditions: S. cerevisiae rad50 strain growth inhibition; at 50.0 µM; hits give high values. An outline of the steps:
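A DNA repair-deficient yeast mutant serves as the test organism; compound-induced growth inhibition is calculated against vehicle-treated cells.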

Assay [2] is described as follows: NCI Yeast Anticancer Drug Screen. Data for the mec2-1 strain (AID 157). To be noted: S. cerevisiae mec2-1 strain, at 50.0 µM, hits give high values. In short, it runs like this:
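Cells of the genetically defined mec2-1 yeast strain are incubated with test compound. Inhibition of growth is calculated against vehicle-treated controls.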

A short description of assay [3]: NCI Yeast Anticancer Drug Screen. Data for the sgs1 mgt1 strain (AID 161).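 Further: 0% = growth of cultures given vehicle only.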 To be noted: S. cerevisiae sgs1 mgt1 strain, at 50.0 µM, hits give high values. An outline of the steps:
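Genetically altered yeast, compound exposure, growth inhibition relative to vehicle.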

A short description of assay [4]: NCI Yeast Anticancer Drug Screen. Data for the cln2 rad14 strain (AID 165).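 Further: 0% = growth equal to vehicle treated cultures.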 Conditions: S. cerevisiae cln2 rad14 strain, at 50.0 µM, hits give high values. An outline of the steps:
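The screen exposed genetically defined yeast (cln2 rad14) to test compounds and scored growth inhibition relative to vehicle-treated controls.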

A short description of assay [5]: NCI Yeast Anticancer Drug Screen. Data for the bub3 strain (AID 167). To be noted: S. cerevisiae bub3 mutant strain, at 50.0 µM, hits give high values. In short, it runs like this:
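Inhibition values come from growth of compound-treated mutant yeast normalised to vehicle-treated controls.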

The nature of assay [6]: NCI Yeast Anticancer Drug Screen. Data for the mlh1 rad18 strain (AID 175). To be noted: S. cerevisiae mlh1 rad18 strain growth inhibition; at 50.0 µM; hits give high values. In short, it runs like this: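 Compound-treated yeast growth, normalised to vehicle controls. Strain bears defined DNA repair mutations.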

For the compound `CC(=O)Nc1cccc2ccc([N+](=O)[O-])cc12`, the growth inhibition is 13.1% in assay [1]; 0.9% in assay [2]; -3.8% in assay [3]; 16.4% in assay [4]; -5.7% in assay [5]; 7.85% in assay [6].
Consider `C1CCN(CCC2CCCCN2)CC1` (stereo not given), for which the growth inhibition was -23.4% in assay [1]; -32.4% in assay [2]; -41.6% in assay [3]; -33.2% in assay [4]; -37.8% in assay [5]; -28% in assay [6].
Consider `O=S(=O)(N/N=C/c1ccc(/C=N/NS(=O)(=O)c2ccccc2)cc1)c1ccccc1`, for which the growth inhibition is -6.9% in assay [1]; -15.8% in assay [2]; -21.3% in assay [3]; 12.6% in assay [4]; -7.95% in assay [5]; 0.15% in assay [6].
On to `CC1(C)O[C@@H]2C[C@H]3[C@@H]4C[C@H](F)C5=CC(=O)C=C[C@]5(C)[C@@]4(F)[C@@H](O)C[C@]3(C)[C@]2(C(=O)CO)O1`, for which the growth inhibition in assay [1] is -1.8%; in assay [2], -25.6%; in assay [3], 0.25%; in assay [4], -4.75%; in assay [5] it was -57.8%; in assay [6] it was -8.35%.
With `Cc1ccc(S(=O)(=O)Nc2cccc3c(=O)[nH]cnc23)cc1`, the growth inhibition is 1.6% in assay [1]; -13.8% in assay [2]; 1.2% in assay [3]; -37.2% in assay [4]; 10.3% in assay [5]; 18.8% in assay [6].
On to `CCS(=O)(=O)CCNC(=O)NS(=O)(=O)c1ccc(C)cc1`, for which the growth inhibition was -2.2% in assay [1]; -7.85% in assay [2]; -11.8% in assay [3]; -1.2% in assay [4]; 7.7% in assay [5]; 0.9% in assay [6].
On to `COC(=O)c1ccc(Cn2ccc(=O)n(Cc3ccc(C(=O)OC)cc3)c2=O)cc1`, for which the growth inhibition in assay [1] is 63.2%; in assay [2], 23.8%; in assay [3] it was 74.6% (active); in assay [4], 30.6%; in assay [5], 31.3%; in assay [6] it was 43.1%.
On to `Fc1c(F)c(F)c(Nc2c(F)c(F)c3c(F)c(F)c(F)c(F)c3c2F)c(F)c1F`, for which the growth inhibition in assay [1] was 1.15%; in assay [2] it was 49.7%; in assay [3], -16.3%; in assay [4], -62.9%; in assay [5] it was 2.9%; in assay [6], 0.95%.
Consider `O=C1c2cc3c(cc2CC12Cc1cc4c(cc1C2)CCC4)CCC3`, for which the growth inhibition in assay [1] is -14.6%; in assay [2], 1.4%; in assay [3], -8%; in assay [4], 7.45%; in assay [5], -3%; in assay [6], -1.35%.
As for `CC(=O)OCC1COC(C)(c2ccccc2)O1` (stereo not given), the growth inhibition in assay [1] is 4.65%; in assay [2], 0.3%; in assay [3], -6.65%; in assay [4] it was 3.7%; in assay [5] it was 4.15%; in assay [6], -9.55%.
For the compound `CCOc1ccc(NC(=O)/C(CC(=O)c2sc(Nc3ccc(C)cc3)nc2C)=N\NC(N)=S)cc1`, the growth inhibition in assay [1] is -33.3%; in assay [2], 3.15%; in assay [3] it was 8.95%; in assay [4] it was -49.6%; in assay [5], -11.4%; in assay [6], -35.5%.
For `CNC(=O)C1CCC(=O)N1Cc1c[nH]c2ccccc12` (stereo not given), the growth inhibition in assay [1] was -4.6%; in assay [2] it was -8.65%; in assay [3] it was -1.75%; in assay [4], 2.25%; in assay [5] it was 8.75%; in assay [6], -5.45%.
Consider `O=[N+]([O-])c1ccc(Nc2ccc(Cl)cc2)c2nonc12`, for which the growth inhibition is -24.7% in assay [1]; -7.9% in assay [2]; 25.7% in assay [3]; 18.4% in assay [4]; 8.85% in assay [5]; 23.4% in assay [6].
Turning to `O=c1ccn(/C=C\c2nc3ccccc3[nH]c2=O)c(=S)[nH]1`, the growth inhibition in assay [1] is -37.8%; in assay [2] it was -27.3%; in assay [3] it was -35.9%; in assay [4] it was 13.7%; in assay [5], -17.5%; in assay [6], -40.4%.
For the compound `COC(=O)C(=O)C(C(=O)c1cccc2ccccc12)c1nc2n(c1O)C(=N)N=N2` (stereo not given), the growth inhibition in assay [1] is 18.4%; in assay [2], 4.45%; in assay [3], 11.6%; in assay [4], -4.9%; in assay [5], -2.75%; in assay [6], 0.8%.
Take `CC1c2c(Cl)nc3ccccc3c2Oc2c1c(Cl)nc1ccccc21`: the growth inhibition in assay [1] is 7.05%; in assay [2], 5.1%; in assay [3], -6.05%; in assay [4] it was 18.3%; in assay [5], 5.1%; in assay [6] it was 22.1%.
As to `CCCCCCCCCCCCCCC(O)CO` (stereo not given), the growth inhibition was -11.3% in assay [1]; -12.7% in assay [2]; -4.45% in assay [3]; -102% in assay [4]; -27.1% in assay [5]; -20.9% in assay [6].
With `CCOC(=O)C1=[N+]([O-])OC2=C(O)CCCC21` (stereo not given), the growth inhibition in assay [1] is 5.7%; in assay [2], 2.25%; in assay [3] it was 9.05%; in assay [4], -8.85%; in assay [5] it was 2.4%; in assay [6], -19.3%.
With `CCN1CCCC(Cl)C1` (stereo not given), the growth inhibition in assay [1] was 12.8%; in assay [2], -41%; in assay [3], 14.7%; in assay [4], -0.5%; in assay [5] it was -12.4%; in assay [6] it was 5.95%.
On to `c1ccc(NP2(Nc3ccccc3)=NP(Nc3ccccc3)(Nc3ccccc3)=NP(Nc3ccccc3)(Nc3ccccc3)=N2)cc1`, for which the growth inhibition in assay [1] was -12.2%; in assay [2], 5.55%; in assay [3] it was -10.4%; in assay [4], 15.2%; in assay [5] it was 17.1%; in assay [6], -2.2%.
